Records with an inconclusive call do not appear. Where a call stands in place of a potency, no number is given. The source holds several records for some structures; these can differ, active in one and inactive in another. Activity calls are given as the source filed them. Unless noted, calls follow the shape of the dose curve; as a rule, active = well fitted curve in the direction sought with a large enough effect; inconclusive = small, poorly fitted or top-dose-only effect, or another doubt; inactive = no such curve, though single readings can be large; an effect the other way counts as inactive or inconclusive.
Key:
[1] = qHTS for Inhibitors of Plasmodium falciparum (DD2) proliferation (AID 504314);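 also: parasite DNA measured by SYBR Green fluorescence after red cell lysis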
Method in brief: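 Parasite proliferation measured as SYBR Green signal from Plasmodium DNA, mature erythrocytes lacking DNA. 72 h incubation, 37C; activity scaled between vehicle and 0.29 uM artemisinin, with correction from vehicle-only plates.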

[2] = qHTS for Inhibitors of Plasmodium falciparum (GB4) proliferation (AID 504315); also: nearly all actives have a fitted effect of over 50% in size; also: potency is read from the fitted curve at half-maximal effect
Method in brief: (§1)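 Parasite growth measured as SYBR Green DNA fluorescence (ex 485, em 535 nm) after overnight lysis following 72 h culture at 37 °C, 0.3% parasitemia, 2.5% hematocrit. Values normalized against DMSO and 0.29 uM artemisinin controls, with plate-stack correction.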

[3] = qHTS for Inhibitors of Plasmodium falciparum (7G8) proliferation (AID 504316); also: nearly all actives have a fitted effect of over 65% in size; also: potency is read from the fitted curve at half-maximal effect
Method in brief: as §1

[4] = qHTS for Inhibitors of Plasmodium falciparum (CP250) proliferation (AID 504320)
Method in brief: as §1

[5] = target: Atrial natriuretic peptide receptor 1 (Homo sapiens) (UniProt P16066); test: Natriuretic polypeptide receptor (hNpr1) antagonism - Pilot CMLD screen (AID 1347052; calls by dose curve;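 also: cGMP level read as GloSensor luciferase luminescence after agonist stimulation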; also: potency is read from the fitted curve at half-maximal effect)
Sequence of Atrial natriuretic peptide receptor 1 (Homo sapiens) (P16066 whole entry, looked up): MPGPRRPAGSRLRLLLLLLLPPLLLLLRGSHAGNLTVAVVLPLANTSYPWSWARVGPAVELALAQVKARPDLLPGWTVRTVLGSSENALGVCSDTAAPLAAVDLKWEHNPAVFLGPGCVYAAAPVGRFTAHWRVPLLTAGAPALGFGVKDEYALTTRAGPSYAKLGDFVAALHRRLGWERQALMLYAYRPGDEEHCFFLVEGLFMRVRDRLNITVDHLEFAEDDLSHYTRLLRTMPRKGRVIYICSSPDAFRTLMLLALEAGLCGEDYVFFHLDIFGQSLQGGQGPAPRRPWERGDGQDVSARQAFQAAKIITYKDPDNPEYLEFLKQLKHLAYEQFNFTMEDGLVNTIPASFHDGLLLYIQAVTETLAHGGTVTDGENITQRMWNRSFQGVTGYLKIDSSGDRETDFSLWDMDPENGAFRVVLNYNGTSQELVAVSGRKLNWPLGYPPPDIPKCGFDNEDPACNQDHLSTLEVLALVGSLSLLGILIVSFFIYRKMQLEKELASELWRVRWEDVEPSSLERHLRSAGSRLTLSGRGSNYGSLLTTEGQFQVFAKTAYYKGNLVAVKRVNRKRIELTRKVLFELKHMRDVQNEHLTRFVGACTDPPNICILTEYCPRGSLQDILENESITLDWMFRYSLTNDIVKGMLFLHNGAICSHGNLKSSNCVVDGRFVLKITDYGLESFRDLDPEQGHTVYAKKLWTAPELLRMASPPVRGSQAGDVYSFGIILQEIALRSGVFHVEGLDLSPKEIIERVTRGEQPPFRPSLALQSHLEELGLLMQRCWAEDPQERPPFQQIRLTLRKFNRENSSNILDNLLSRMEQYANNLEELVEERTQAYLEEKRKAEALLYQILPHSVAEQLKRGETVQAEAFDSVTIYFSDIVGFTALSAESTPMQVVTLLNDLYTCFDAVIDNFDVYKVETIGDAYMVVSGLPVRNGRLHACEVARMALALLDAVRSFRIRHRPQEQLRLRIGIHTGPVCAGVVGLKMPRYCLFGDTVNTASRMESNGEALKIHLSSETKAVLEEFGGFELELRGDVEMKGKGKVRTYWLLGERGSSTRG

SMILES | Potency [1] | Potency [2] | Potency [3] | Potency [4] | Potency [5] | activity, negative = inhibition [1]
C[C@]12O[C@@H]1[C@@H](O)C(Br)=C(CO)[C@@H]2O | inactive | inactive | inactive | inactive | inactive | –
CC1=C[C@@H](C)OC2(C1)C(=O)N(Cc1ccc(Br)cc1)c1cccc(Br)c12 (stereo not given in full) | inactive | inactive | inactive | inactive | inactive | –
COC(=O)C(=Cc1cc(Br)c(OC)c(Br)c1)C(=O)OC | inactive | inactive | inactive | inactive | inactive | –
COC(=O)C1=C(C)N(Cc2ccccc2)C(=S)NC1c1ccccc1 (stereo not given) | inactive | inactive | inactive | inactive | inactive | –
CCOC(=O)CCN1C(=O)[C@@H]2[C@H]3[C@H](O)[C@H](O)CC(=NNC(=O)OCc4ccc(OC)cc4)[C@@H]3CC[C@H]2C1=O | inactive | inactive | inactive | inactive | inactive | –
COC(=O)c1ccc(CN2C(=O)[C@]3(O[C@H](C)CC4=CCCC43)c3c(Br)cccc32)cc1 (stereo not given in full) | inactive | inactive | inactive | inactive | inactive | –
CCCNC(=O)OC[C@H]1O[C@H](CCON=C2c3cc(OC)ccc3O[C@H](c3cccc(OC)c3)[C@H]2O)C=C[C@H]1Oc1ccc(OC)cc1 | inactive | inactive | 1690 nM (active) | inactive | inactive | –
CCN1C(=O)N(S(=O)(=O)c2ccc(C)cc2)C(c2ccccc2)C(C(=O)OC)=C1C (stereo not given) | inactive | inactive | inactive | inactive | inactive | –
COC(=O)C1=C(C)N(Cc2ccccc2)C(=S)NC1CCc1ccccc1 (stereo not given) | inactive | inactive | inactive | inactive | inactive | –
Cc1cc(C)c(S(=O)(=O)OC[C@H]2C=CC[C@@H](CCC[C@H]3O[C@H](C(=O)OC(C)C)CC[C@@H]3C)O2)c(C)c1 | inactive | inactive | inactive | inactive | inactive | –
CC(=O)OC[C@H]1O[C@H](C#CCCCc2ccccc2)C=C[C@H]1OC(C)=O | inactive | inactive | inactive | inactive | inactive | –
COc1ccc(-c2nc3c(c4c2C[C@H](c2ccccc2)OC4)CN(C(=O)N[C@@H](C)c2ccccc2)CC3)c(C)c1 | – | inactive | 1690 nM (active) | inactive | inactive | 3.19% [at 1.12 µM] (inactive)
CC1(OC(=O)CCc2ccccc2)C(=O)C=C2C=C(c3ccc(C#N)cc3)N(C(CO)CO)C=C2C1=O (stereo not given) | – | inactive | inactive | inactive | inactive | -1.45% [at 1.12 µM] (inactive)
CCOC(=O)OC[C@H]1O[C@H](C#Cc2ccc(C)cc2C)C=C[C@H]1OC(=O)OCC | inactive | inactive | inactive | inactive | inactive | –
COc1ccc(COC(=O)NN=C2C[C@@H](O)[C@@H](O)[C@@H]3[C@H]4C(=O)N(C5CCCCC5)C(=O)[C@@H]4CC[C@@H]23)cc1 | inactive | inactive | inactive | inactive | inactive | –
COC(=O)NC(c1ccccc1)c1c[nH]c2ccccc12 (stereo not given) | inactive | inactive | inactive | inactive | inactive | –
C#CCN1C(=O)[C@@]2(CC(C)=CC[C@@H](C)O2)c2ccccc21 | inactive | inactive | inactive | inactive | inactive | –
CCC(=O)OC1(C)C(=O)C=C2C=C(CCCC(=O)OC)OC=C2C1=O (stereo not given) | inactive | inactive | inactive | inactive | inactive | –
C(=Cc1nc(-c2ccccc2)oc1Nc1ccc2ccccc2c1)c1ccccc1 | inactive | inactive | inactive | inactive | inactive | –
CCOC(=O)CCN1C(=O)[C@@H]2[C@H]3[C@H](O)[C@H](O)CC(=NNC(=O)OCc4ccccc4)[C@H]3CC[C@H]2C1=O | inactive | inactive | inactive | inactive | inactive | –
COc1ccc(C2=CC3=C(Br)C(=O)C(C)(O)C(=O)C3=CO2)cc1 (stereo not given) | inactive | inactive | inactive | inactive | inactive | –
COC(=O)CCCC1=CC2=CC(=O)C(C)(OC(=O)c3cccs3)C(=O)C2=CN1CCc1c[nH]c2ccccc12 (stereo not given) | inactive | inactive | inactive | inactive | inactive | –
COC(=O)C1=C(C(=O)OC)[C@@H]2N(Cc3ccccc3)c3ccccc3[C@@]23C[C@@H](C(=O)OC)N(C(=O)Nc2ccc(C(F)(F)F)cc2)C3=N1 | inactive | inactive | inactive | inactive | inactive | –
C[C@H]1Cc2c(-c3ccccc3)nc3c(c2CO1)CN(S(=O)(=O)c1ccc2c(c1)OCCN2C)CC3 | – | inactive | inactive | inactive | inactive | 0.591% [at 1.12 µM] (inactive)
CC(=O)[C@@H]1[C@@H](C)N(Cc2ccccc2)C(=O)N[C@H]1c1ccccc1 | inactive | inactive | inactive | inactive | inactive | –
Cc1cc2c(c(=O)o1)[C@H]1O[C@](c3ccsc3)(Cc3cc(C#N)ccc31)O2 | inactive | inactive | inactive | inactive | inactive | –

SMILES | Potency [1] | Potency [2] | Potency [3] | Potency [4] | Potency [5] | activity, negative = inhibition [1]
COC(=O)[C@@H]1[C@@H](c2cccc(C(F)(F)F)c2)NC(=O)N(Cc2ccccc2)[C@@H]1C | inactive | inactive | inactive | inactive | inactive | –
CCCCS(=O)(=O)N1C2=NC3=C(C(=O)N(CCOC)C3=O)C3N(C)c4ccccc4[C@]23C[C@H]1CO (stereo not given in full) | inactive | inactive | inactive | inactive | inactive | –
O=C(NN=C1C[C@@H](O)[C@H](O)[C@H]2[C@@H]3C(=O)N(C4CCCCC4)C(=O)[C@@H]3CC[C@@H]12)OCc1ccccc1 | inactive | inactive | inactive | inactive | inactive | –
COC(=O)[C@@H](O)CC[C@@H](C)Cc1c(OC)c(OC)c(C)c(OC)c1OC | inactive | inactive | inactive | inactive | inactive | –
CCCCc1cc2c(cn1)=C(OC(=O)CCC(=O)OC)C(C)(OC(=O)CC)C(=O)C=2 (stereo not given) | – | 1.69 µM (active) | 1690 nM (active) | inactive | inactive | -0.996% [at 1.12 µM] (inactive)
COC(=O)[C@H]1O[C@@H](c2c(OC)c(OC)c(C)c(OC)c2OC)[C@H](C)[C@@H](O)[C@@H]1C | inactive | inactive | inactive | inactive | inactive | –
COC[C@H]1O[C@H](c2ccccc2)C=C[C@H]1OCc1cccc(Br)c1 | inactive | inactive | inactive | inactive | inactive | –
COc1ccc2c(c1)O[C@@H](c1ccc3c(c1)OCO3)[C@H](OC(=O)N[C@H](C)C1CCCCC1)C2=O | inactive | inactive | inactive | inactive | inactive | –
COC(=O)C(Cc1cc(Br)c(OC)c(Br)c1O)=NO | inactive | inactive | inactive | inactive | inactive | –
COc1ccc2c(c1)c(CC(=O)NCc1ccc3c(c1)OCO3)c(C)n2C(=O)c1ccc(Cl)cc1 | inactive | inactive | inactive | inactive | inactive | –
CC1(OC(=O)C2CCCC2)C(=O)C=C2C=C(c3ccsc3)N(c3cccc(C#N)c3)C=C2C1=O (stereo not given) | inactive | inactive | inactive | inactive | 2660 nM (active) | –
CCCCCC1=CC2=C(C(=O)OC)C(c3ccccc3)NC(=O)N2CC1 (stereo not given) | inactive | inactive | inactive | inactive | inactive | –
COC(=O)CC=C[C@@H](C)[C@@H](C=NO[C@H](C)c1cn([C@@H]2COC[C@@H]2O)nn1)N[S+](=O)([O-])c1ccc(C)cc1 | inactive | inactive | inactive | inactive | inactive | –
CC(C)CON=C1C[C@@H](O)[C@@H](O)[C@@H]2[C@H]3C(=O)N(Cc4ccccc4)C(=O)[C@@H]3CC[C@@H]12 | inactive | inactive | inactive | inactive | inactive | –
COC(=O)C1=C[C@@]2(c3ccc(F)cc3[C@@H](OC)[C@@H]2C)[C@@H]2C=C[C@H]1C2 | inactive | inactive | inactive | inactive | inactive | –
O=C(NC(CC1=CCCCC1)c1ccc2c(c1)OCO2)C(F)(F)F (stereo not given) | inactive | inactive | inactive | inactive | inactive | –
COC(=O)c1c(C(=O)OC)c2c3ccccc3cc(C3CC3)n2c1C(=O)OC | inactive | inactive | inactive | inactive | inactive | –
CCN1C(=NCCc2cccnc2)NC(CCc2ccccc2)C(C(=O)OC)=C1C (stereo not given) | inactive | inactive | inactive | inactive | inactive | –
C#CCN1C(=O)C2(CC(C)=C[C@@H](C)O2)c2c(Br)cccc21 (stereo not given in full) | inactive | inactive | inactive | inactive | inactive | –
CCCCn1c(C)cc2c(c1=O)[C@H]1O[C@](c3ccsc3)(Cc3cc(OC)c(OC)cc31)O2 | inactive | inactive | inactive | inactive | inactive | –
CC(C)OCCCN1C=C2C(=O)C(C)(OC(=O)C3CCCC3)C(=O)C=C2C=C1c1ccsc1 (stereo not given) | – | inactive | inactive | inactive | inactive | -2.66% [at 1.12 µM] (inactive)
C[C@H]1CCCC(=O)N[C@@H](c2ccccc2)[C@@H](C)CCCC(=O)N[C@@H]1c1ccccc1 | inactive | inactive | inactive | inactive | inactive | –
COC(=O)[C@H]1[C@@H](c2cccc(C(F)(F)F)c2)NC(=O)N(Cc2ccccc2)[C@@H]1C | inactive | inactive | inactive | inactive | inactive | –
COc1ccc(COC(=O)NN=C2C[C@@H](O)[C@@H](O)[C@@H]3[C@H]4C(=O)N(Cc5ccccc5)C(=O)[C@@H]4CC[C@@H]23)cc1 | inactive | inactive | inactive | inactive | inactive | –
CCOC(=O)N1C2=NC(C(=O)OC)=C(C(=O)OC)[C@@H]3Nc4ccccc4[C@]23C[C@H]1C(=O)OC | – | 1.9 µM (active) and inactive | inactive | inactive | inactive | -0.255% [at 1.12 µM] (inactive)
Cc1cc(O)cc(O)c1C(=O)OC1(C)C(=O)C=C2C=C(C=CC(=O)O)OC=C2C1=O (stereo not given) | inactive | inactive | inactive | inactive | inactive | –
